# Results: PubChem BioAssay
# Calls of active or inactive are those of the source.
# What was measured:
# [1] = tested on: Plasmodium falciparum Sir2 (PF13_0152, Sir2A); test: Plasmodium falciparum Sir2A binding compounds – biochemical, small-molecule microarray, 635 nm fluorescence, primary screen (AID 1098); settings: fluorescence 635 nm, higher = more signal;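 further: score merges spot fluorescence intensity with its signal-to-noise ratio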
# [2] = probe aDKK1 binding to arrayed compounds – biochemical, biotinylated probe, 635/667 nm fluorescence, primary screen (AID 1099); settings: small-molecule microarray, higher = more signal;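 further: score merges 667nm spot fluorescence with signal to noise across triplicate slides; reference of the scale not given here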
# [3] = probe aCHRDL2 binding to arrayed compounds – biochemical, biotinylated probe, 635/667 nm fluorescence, primary screen (AID 1100); settings: small-molecule microarray, higher = more signal
# [4] = change in splice reporter luminescence, either direction, cell-based, HEK293, spliceosome inhibition project, primary screen (AID 1101); settings: HEK293 splicing luciferase reporter, 24 h, higher = more signal, called active from +8 up or from −8 down;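 further: HEK293 cells carrying a splicing-competent luciferase reporter gene; test concentration not given here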
# [5] = biological target: Fibroblast growth factor 10 (Homo sapiens) (UniProt O15520); test: compounds binding fibroblast growth factor 10 – biochemical, small-molecule microarray, 635 nm fluorescence, primary screen (AID 1102); settings: FGF10 binding, fluorescence 635 nm, higher = more signal
# Sequence of Fibroblast growth factor 10 (Homo sapiens) (O15520 whole entry, looked up): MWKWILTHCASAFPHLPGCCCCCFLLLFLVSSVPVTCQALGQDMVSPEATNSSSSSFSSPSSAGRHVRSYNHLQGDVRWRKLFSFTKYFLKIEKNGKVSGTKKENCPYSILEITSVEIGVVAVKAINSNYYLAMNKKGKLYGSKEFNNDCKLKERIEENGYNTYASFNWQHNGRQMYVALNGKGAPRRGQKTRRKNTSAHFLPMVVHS
# [6] = tested on: glycogen synthase kinase-3 (GSK3A per assay name; protocol says GSK3B); test: compounds binding glycogen synthase kinase-3 – biochemical, small-molecule microarray, 635 nm fluorescence, GSK3A, primary screen (AID 1103); settings: fluorescence 635 nm, higher = more signal; further: the record names both GSK3A and GSK3B
# [7] = biological target: Epidermal growth factor receptor (Homo sapiens) (UniProt P00533); test: compounds binding epidermal growth factor receptor – biochemical, small-molecule microarray, 635 nm fluorescence, primary screen (AID 1104); settings: EGFR binding, higher = more signal;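 further: score merges 667 nm emission intensity with spot signal to noise over triplicate slides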
# Sequence of Epidermal growth factor receptor (Homo sapiens) (P00533 whole entry, looked up): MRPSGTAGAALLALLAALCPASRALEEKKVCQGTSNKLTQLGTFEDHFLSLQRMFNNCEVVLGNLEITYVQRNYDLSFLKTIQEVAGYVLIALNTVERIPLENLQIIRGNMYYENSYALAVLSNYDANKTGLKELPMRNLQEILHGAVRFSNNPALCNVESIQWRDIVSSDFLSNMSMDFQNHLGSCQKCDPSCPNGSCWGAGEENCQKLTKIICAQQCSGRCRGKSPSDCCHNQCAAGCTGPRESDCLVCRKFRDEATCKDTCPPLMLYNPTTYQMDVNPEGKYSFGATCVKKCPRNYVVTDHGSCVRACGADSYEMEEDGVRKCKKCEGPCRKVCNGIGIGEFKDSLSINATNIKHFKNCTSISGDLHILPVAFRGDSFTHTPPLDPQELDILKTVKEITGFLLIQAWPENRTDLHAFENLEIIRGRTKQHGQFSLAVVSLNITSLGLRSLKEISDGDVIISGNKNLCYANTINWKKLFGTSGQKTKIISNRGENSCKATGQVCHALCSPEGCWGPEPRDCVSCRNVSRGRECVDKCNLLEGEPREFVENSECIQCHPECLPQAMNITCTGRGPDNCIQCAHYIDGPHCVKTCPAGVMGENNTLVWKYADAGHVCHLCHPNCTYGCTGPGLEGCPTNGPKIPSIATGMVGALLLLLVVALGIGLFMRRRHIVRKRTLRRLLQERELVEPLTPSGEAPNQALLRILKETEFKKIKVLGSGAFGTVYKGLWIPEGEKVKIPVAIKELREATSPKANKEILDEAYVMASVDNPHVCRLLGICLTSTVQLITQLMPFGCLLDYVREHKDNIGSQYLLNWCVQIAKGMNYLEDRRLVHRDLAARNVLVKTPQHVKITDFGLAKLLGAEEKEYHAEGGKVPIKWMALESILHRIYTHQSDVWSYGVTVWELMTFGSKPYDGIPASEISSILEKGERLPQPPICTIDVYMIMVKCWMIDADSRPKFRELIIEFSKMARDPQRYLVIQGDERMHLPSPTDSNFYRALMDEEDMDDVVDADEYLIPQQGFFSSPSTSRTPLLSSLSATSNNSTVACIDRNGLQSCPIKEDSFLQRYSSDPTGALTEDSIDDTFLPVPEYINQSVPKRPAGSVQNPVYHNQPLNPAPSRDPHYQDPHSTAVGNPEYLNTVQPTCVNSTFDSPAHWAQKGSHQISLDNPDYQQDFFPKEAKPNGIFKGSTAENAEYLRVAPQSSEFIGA
# [8] = biological target: Follistatin-related protein 3 (Homo sapiens) (UniProt O95633); test: compounds binding follistatin-related protein 3 – biochemical, small-molecule microarray, 635 nm fluorescence, primary screen (AID 1105); settings: FSTL3 binding, higher = more signal;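 further: score merges emission near 667 nm and signal to noise per printed spot across three slides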
# Sequence of Follistatin-related protein 3 (Homo sapiens) (O95633 whole entry, looked up): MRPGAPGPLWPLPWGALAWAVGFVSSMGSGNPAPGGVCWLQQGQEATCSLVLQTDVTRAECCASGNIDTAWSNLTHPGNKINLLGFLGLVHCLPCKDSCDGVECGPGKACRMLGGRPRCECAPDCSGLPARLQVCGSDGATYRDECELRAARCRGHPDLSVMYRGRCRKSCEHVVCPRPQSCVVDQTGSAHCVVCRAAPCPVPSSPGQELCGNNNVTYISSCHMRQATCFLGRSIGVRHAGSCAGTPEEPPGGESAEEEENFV
# [9] = biological target: Dickkopf-related protein 1 (Homo sapiens) (UniProt O94907); test: small molecules binding DKK1 protein – biochemical, small-molecule microarray, 635 nm fluorescence scan, primary screen (AID 1106); settings: higher = more signal;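 further: score merges emission near 667 nm with signal to noise over three replicate slides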
# Sequence of Dickkopf-related protein 1 (Homo sapiens) (O94907 whole entry, looked up): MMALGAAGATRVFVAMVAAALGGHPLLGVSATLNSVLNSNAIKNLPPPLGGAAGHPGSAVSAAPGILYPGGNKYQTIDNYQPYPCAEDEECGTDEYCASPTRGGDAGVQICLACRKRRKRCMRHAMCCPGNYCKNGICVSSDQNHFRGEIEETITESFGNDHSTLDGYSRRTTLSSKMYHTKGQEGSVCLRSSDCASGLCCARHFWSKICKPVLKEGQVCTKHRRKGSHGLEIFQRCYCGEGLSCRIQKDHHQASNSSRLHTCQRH
# [10] = tested on: Inhibin beta A chain (activin A); test: small molecules binding activin A – biochemical, small-molecule microarray, 635 nm fluorescence scan, primary screen (AID 1107); settings: INHBA, higher = more signal;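 further: mouse activin A protein probed at 4.33 µg/mL on printed slides; score merges bound-protein fluorescence near 667 nm with spot signal-to-noise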
SMILES,composite z-score [1],composite z-score [2],composite z-score [3],z-score [4],composite z-score [5],composite z-score [6],composite z-score [7],composite z-score [8],composite z-score [9],composite z-score [10]
COc1ccc(C#Cc2ccc3c(c2)[C@]2(C(=O)N3)[C@H](C(=O)N3CCN(c4ncccn4)CC3)[C@H]3C(=O)O[C@H](c4ccccc4)[C@H](c4ccccc4)N3[C@@H]2c2ccc(O)cc2)cc1,0.707,-0.015,0.612,-0.73 (inactive),0.557,0.967,0.366,0.743,0.353,0.536
O=C1OCCC=C[C@H]2OC34C=CCN(CCN5CCOCC5)C(=O)[C@H]3N(CCO)C(=O)[C@@H]4C12 (stereo not given in full),-0.378,-0.507,-0.771,-0.197 (inactive),0.217,-0.594,-0.803,-0.0836,0.794,0.612
COCCOC(=O)N1C(=O)[C@@]2(c3cc(C#Cc4ccc(OC)cc4)ccc31)[C@H](c1ccc(O)cc1)N1[C@H](c3ccccc3)[C@H](c3ccccc3)OC(=O)[C@H]1[C@@H]2C(=O)N1CCN(c2ncccn2)CC1,0.408,-0.544,0.245,0.477 (inactive),0.735,-0.0597,0.375,0.85,0.355,0.349
Cc1ccccc1/C=C/C=O,0.939,-0.275,0.297,-0.0672 (inactive),-0.435,-1.09,-0.813,-0.303,-0.243,0.612
[N-]=[N+]=NCc1ccccc1C[C@]1(C(N)=O)N=C(c2ccc(OCCCO)cc2)O[C@H]1c1ccccc1N=[N+]=[N-],0.573,0.911,1.16,-0.288 (inactive),0.617,1,-0.236,0.416,-0.322,1.45
COC(=O)[C@@]1(Cc2ccc(OC)cc2)[C@H]2c3cc(C(=O)N4CCCC4)n(CCc4ccccn4)c3C[C@H]2CN1C(=O)c1ccccc1,1.18,0.904,0.95,-1.36 (inactive),0.289,-0.282,-0.664,-0.396,-0.949,0.845
C=C(C(=O)CC[C@@H](OC(C)=O)c1ccc(OCCO)cc1)C(C)C,0.167,-0.0523,0.104,1.02 (inactive),1.57,-0.117,-0.544,-0.152,-0.207,0.815
C=CCC(OC(C)=O)[C@@H]1[C@@H](N(Cc2cc3ccccc3o2)C(=O)c2cccc3ccccc23)c2cc(OCCCO)ccc2N1C(=O)Cc1ccc2ccccc2c1 (stereo not given in full),0.53,0.224,0.471,-0.904 (inactive),0.0259,-0.925,-0.221,0.0969,-0.0207,1.02
O=C1[C@H]2C=C(Br)[C@H](C[C@@H]2OCCOCCO)[C@@]12CO2,0.146,-0.119,-0.115,0.651 (inactive),0.527,0.144,0.475,0.118,0.18,1.02
COc1ccc([Si](C)(C)[C@H]2[C@H](CC(=O)N(CCO)Cc3ccccc3)O[C@@]3(C(=O)N(Cc4cccc(N5C(=O)c6cccc7cccc5c67)c4)c4ccccc43)[C@@H]2C)cc1,0.803,-0.534,0.0901,-2.5 (inactive),0.158,0.0107,0.148,0.303,0.491,0.9
C[N+](C)(C)CCCC[C@@H]1NC(=O)[C@H]2C[C@@H](C(=O)O)[C@@H](c3cccc(OCCO)c3)N2C1=O,2.08,2.39,1.38,-0.246 (inactive),1.4,1.36,1.17,1.41,1.3,1.47
Oc1ccc2cc[n+](Cc3cccc(OC(F)(F)F)c3)cc2c1,1.36,-0.319,-0.576,0.609 (inactive),0.837,-0.477,1.2,1.24,0.732,0.826
Cc1ccc(N2C(=O)c3ccccc3[C@@H](C(=O)NCC(C)C)[C@@H]2c2ccc(CO)cc2)nc1,1.48,-0.244,0.544,0.337 (inactive),-0.617,-0.813,-1.26,-1.19,-0.52,0.244
COc1ccc([Si](C)(C)[C@H]2[C@H](CC(=O)N3CCC[C@H]3CO)O[C@@]3(C(=O)N(c4ccccc4)c4ccccc43)[C@@H]2C)cc1,1.28,-0.344,-0.28,-1.82 (inactive),-0.174,-0.828,0.138,0.051,0.487,0.581
O=C(CS)NCCCCCCNC(=O)[C@H]1C[C@H]2C(=O)N3CCC[C@H]3C(=O)N2[C@H]1c1ccc(O)cc1,1.63,0.104,0.0018,1.46 (inactive),0.732,-0.477,-0.154,0.972,0.317,0.487
CN(C)CCCC[C@@H]1NC(=O)[C@@H]2C[C@H](C(=O)NCc3ccc(F)cc3)[C@H](c3cccc(OCCO)c3)N2C1=O,1.17,0.0666,0.0708,-0.815 (inactive),1.36,0.833,0.267,1.17,0.314,-0.218
C=C(C(=O)CC[C@H](OC(=O)c1cccnc1)c1ccccc1OCCO)C(C)C,1.14,-0.109,-0.0641,3.21 (inactive),1.56,0.98,1.25,1.13,0.962,1.11
COC(=O)[C@@]1(Cc2ccccc2)[C@H]2c3cc(C(=O)N(C)C)n(Cc4cc(F)c(F)c(F)c4)c3C[C@H]2CN1C(=O)c1ccccc1,1.47,0.375,1.22,-3.26 (inactive),0.86,-0.629,0.0296,0.521,-0.818,0.748
[N-]=[N+]=NCc1ccccc1C[C@@]1(C(=O)NCc2ccccc2)N=C(c2ccc(OCCCO)cc2)O[C@@H]1c1ccccc1CN=[N+]=[N-],1.39,1.09,1.06,0.48 (inactive),0.639,1.13,-0.286,-0.0894,-0.242,0.123
C=CCOC(=O)[C@@H]1[C@H]2C(=O)O[C@H](c3ccccc3)[C@H](c3ccccc3)N2[C@H](c2ccc(OCCOC(=O)[C@H]3C[C@H]4C(=O)N[C@@H](CCCC[N+](C)(C)C)C(=O)N4[C@H]3c3cccc(OCCO)c3)cc2)[C@@]12C(=O)Nc1ccc(I)cc12,1.53,0.135,-0.0036,-0.241 (inactive),1.21,1.29,1.32,1.43,1.7,0.538
COc1ccc(CCNC(=O)[C@@]2(C)c3ccccc3C(=O)N(Cc3ccccc3)[C@H]2c2ccc(CO)cc2)cc1,1.49,0.28,0.376,-0.278 (inactive),1.26,0.707,0.433,1.43,0.548,0.684
